Source: PubChem
An excerpt weighted towards active compounds, which were near 3.5% of everything screened.
LEDGF integ inh: blockers of LEDGF/p75-dependent integrase strand transfer – biochemical, TR-FRET, high throughput, primary screen; HIV-1 integrase (with human LEDGF/p75); TR-FRET IN-LEDGF/p75 DNA integration, Eu/Cy5; AID 743269, 2014; 370,000 tested, 0.64% active; inhibition, % at 3.7 µM;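 active = inhibition above the screen-wide mean plus 3 SD, cut at about 13% in these data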;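 also: signal is the Cy5 over europium emission ratio at 671 and 618 nm; 0% = plate median of compound wells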
DNMT1 block: human DNMT1 methyltransferase inhibitors, primary screen, biochemical, molecular beacon, fluorescence, HinP1I cleavage, uHTS; DNA (cytosine-5)-methyltransferase 1 (Homo sapiens), P26358; inhibition (reported as % activation of signal), % at 10 µM; 360,000 tested, 0.83% active; AID 588458, 2011; in the data active = inhibition above about 50%
PG9 Ab binder: binders of HIV-1 gp120 antibody PG9, primary screen, biochemical, TR-FRET | HIV-1 gp120 / PG9 antibody interaction | TR-FRET gp120-PG9 antibody binding | inhibition, % at 6.7 µM | 360,000 tested, 0.43% active; in the data active = inhibition above about 8.5%
MBD2 inh: inhibitors of MBD2 binding to methylated DNA, primary screen, biochemical, TR-FRET, DNA-binding domain, human | Methyl-CpG-binding domain protein 2 (Homo sapiens), Q9UBB5 | MBD2 binding to methylated oligonucleotide | inhibition, % at 4.4 µM | 370,000 tested, 0.31% active | AID 686964, 2013; in the data active = inhibition above about 13%
Target sequence (Q9UBB5 whole entry, looked up, the tested form may be a part): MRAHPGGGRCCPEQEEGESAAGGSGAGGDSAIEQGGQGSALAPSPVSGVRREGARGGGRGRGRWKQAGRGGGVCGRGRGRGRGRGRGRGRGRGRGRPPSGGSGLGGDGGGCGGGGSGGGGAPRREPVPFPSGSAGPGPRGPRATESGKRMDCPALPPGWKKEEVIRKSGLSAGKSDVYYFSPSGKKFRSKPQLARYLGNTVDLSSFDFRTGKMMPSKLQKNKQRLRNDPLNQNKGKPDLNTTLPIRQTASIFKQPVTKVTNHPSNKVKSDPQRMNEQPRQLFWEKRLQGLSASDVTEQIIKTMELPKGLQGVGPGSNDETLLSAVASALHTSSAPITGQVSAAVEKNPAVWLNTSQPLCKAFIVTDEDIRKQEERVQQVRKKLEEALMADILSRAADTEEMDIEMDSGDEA
UHRF1 MBD2 ctr: UHRF1 methylated DNA binding inhibitors, primary screen, counter-screen for MBD2 inhibitor project, biochemical, TR-FRET, human UHRF1, single concentration; E3 ubiquitin-protein ligase UHRF1 (Homo sapiens), Q96T88; UHRF1 binding to methylated oligo; inhibition, % at 4.4 µM; 370,000 tested, 0.75% active; AID 687016, 2013; in the data active = inhibition above about 21%;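 also: UHRF1 SRA domain binding a hemimethylated CpG hairpin DNA probe; 0% = median of test compound wells and 100% = reference inhibitor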
rCAG RNA binder: binders of r(CAG) RNA repeats, primary screen, biochemical, fluorescence; inhibition, % at 3 µM; 370,000 tested, 1.3% active; r(CAG) RNA repeat, TO-PRO-1 dye displacement fluorescence;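 active = inhibition above the plate cutoff, the mean of all test compounds on that plate plus 3 SD, cut at about 35% in these data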;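 also: 0% = DMSO alone and 100% = 100 µM mitoxantrone as full dye displacement; higher means more dye released from RNA so lower well fluorescence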
IN multimer up: HIV-1 IN multimer formation enhancers, counter-screen for LEDGF/p75 integration inhibitor project, biochemical, TR-FRET. shares compounds with LEDGF integ inh. TR-FRET HIV-1 integrase multimerization. activation, % at 7.7 µM. 2,000 tested, 17% active. AID 1053131, 2014; in the data active = activation above about 8.9%
TRFRET interf: TR-FRET optical interference artefacts, confirmation, artefact control for LEDGF/p75-dependent integration inhibitor project, biochemical, HIV-1 IN multimerization; 2,000 tested, under 10 active; shares compounds with LEDGF integ inh; inhibition, % at 7.7 µM; TR-FRET optical interference counterscreen;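 active = inhibition above the mean over all tested compounds plus 3 SD, which no compound reached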;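 also: 0% = integrase with antibodies and DMSO and 100% = antibodies without integrase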
IN-LEDGF confirm: inhibitors of HIV-1 IN-LEDGF/p75 DNA integration, confirmation, biochemical, TR-FRET | shares compounds with LEDGF integ inh | TR-FRET LEDGF/p75-dependent HIV-1 integration | inhibition, % at 3.7 µM | 2,000 tested, 36% active | AID 1053136, 2014; in the data active = inhibition above about 14%
* = called active by the depositor; / = no result shown.

SMILES	LEDGF integ inh	DNMT1 block	PG9 Ab binder	MBD2 inh	UHRF1 MBD2 ctr	rCAG RNA binder	IN multimer up	TRFRET interf	IN-LEDGF confirm
CN(C)c1cc(Cl)c2nonc2c1N	26*	13	-3	10	12	0	1	-4	11
COC(=O)C1CN(Cc2cn(CCC3OCCO3)nn2)CCS(=O)(=O)N1Cc1ccc(OC)cc1 (configuration not stated)	5	/	/	7	12	-1	/	/	/
CC(=O)N(c1ccc2oc(=O)sc2c1)S(=O)(=O)c1ccccc1	-7	-1	2	-3	-5	25	/	/	/
Nc1cc(=O)[nH]c(SCC(=O)NC2CCCCCCC2)n1	70*	1	2	8	4	4	-5	23	14*
CCOc1cc(C(=O)Nc2cccc3ncccc23)cc(OCC)c1OCC	16*	-2	0	0	-1	-6	1	-5	-1
CN(C)c1ccc(-c2nc3ncc(Cl)cc3[nH]2)cc1	-8	/	/	-7	-5	5	/	/	/
CC(=O)c1ccc(NC(=S)Nc2ccc(N3CCOCC3)cc2)cc1	15*	-8	-3	-3	2	6	0	1	2
CC(C)CSc1nnc(-c2ccco2)n1C	23*	/	/	5	1	0	-3	13	0
CSc1nnc(-c2cc3c(s2)-c2ccccc2CC3)o1	0	-3	0	2	-2	2	/	/	/
Cc1ccc(C(=O)NNC(=O)C2CCN(c3nccc(C)n3)CC2)cc1	18*	-1	1	4	4	-1	0	-1	-6
Oc1ccc(/C=N/Nc2ccc(Cl)nn2)c(O)c1O	70*	0	-3	6	21*	24	31*	-111	62*
N#C/C(=C/c1ccc(-c2ccccc2[N+](=O)[O-])o1)C(N)=O	2	-3	-7	-2	-3	2	/	/	/
CC[C@@H](C)CN1C(=O)N[C@@H](c2ccccc2)C(C(C)=O)=C1C	18*	31	3	-6	10	18	1	-4	19*
Cc1ccc(C(=O)O)cc1N1C(=O)c2cccc3c([N+](=O)[O-])ccc(c23)C1=O	14*	60*	-3	0	19	19	3	-12	27*
CC(=O)NC(C)(c1ccccc1)c1nc(-c2cccc(C#N)c2)cs1 (configuration not stated)	14*	0	0	-4	-4	0	-1	3	-3
CCOC(=O)c1c(NC(=O)Cn2c(C)nc3ccccc32)sc2c1CCC2	3	4	-1	1	0	6	/	/	/
O=C(O)CC1Sc2ccccc2NC1=O (configuration not stated)	0	-3	-1	-2	-1	8	/	/	/
Cc1ccc(/C=C2\NC(=S)NC2=O)cc1[N+](=O)[O-]	-2	1	-1	-4	-3	0	/	/	/
O=C(N/N=C/C(Cl)=C/c1ccc([N+](=O)[O-])cc1)C(=O)Nc1ccc(C(=O)O)cc1	-2	46	-2	2	1	-1	/	/	/
O=C(c1ccccc1)c1cccc(NC(=O)c2ccc(Br)o2)c1	18*	0	-1	-4	-1	1	-2	10	-4
Cc1ccccc1N=Cc1cc2c(cc1O)OC(N)=C(C#N)C2c1ccccc1 (configuration not stated)	19*	-7	1	2	-3	10	2	-10	35*
COc1cc(OC)cc(-c2c(C#Cc3ccsc3)c3cc(-c4cc(OC)c(OC)c(OC)c4)ccc3n2C)c1	2	-5	-1	-3	2	8	/	/	/
O=[N+]([O-])c1cccc(-c2nc(NCc3ccccc3)c3ccccc3n2)c1	2	-6	-2	1	2	5	/	/	/
CCN(C(=O)CSc1nc2cc(S(=O)(=O)N(CC)CC)ccc2o1)C1CCS(=O)(=O)C1 (configuration not stated)	-2	1	0	4	0	-3	/	/	/
O=C(O)c1ccc(Cl)c(NC(=S)NC(=O)c2cccc(COc3ccccc3)c2)c1	-2	2	1	4	-1	10	/	/	/
SMILES	LEDGF integ inh	DNMT1 block	PG9 Ab binder	MBD2 inh	UHRF1 MBD2 ctr	rCAG RNA binder	IN multimer up	TRFRET interf	IN-LEDGF confirm
CC(NC(=O)c1ccc(S(=O)(=O)Nc2ccccc2Cl)cc1)c1ccncc1 (configuration not stated)	-5	1	0	2	4	6	/	/	/
CN(C)S(=O)(=O)c1ccc(C(=O)Nc2cc(=O)n(C)c(=O)n2C)cc1	44*	4	-1	2	0	0	1	-3	1
COc1ccc(-c2cnc3c(NC=O)cc(-c4ccoc4)cn23)cc1OC	28*	-16	-1	-6	-6	16	-1	3	5
CC1OC(Nc2ccc(N=Nc3ccccc3)cc2)C(O)C(O)C1O (configuration not stated)	-5	-6	-4	-7	-3	-3	/	/	/
CC(=O)c1ccc(OCc2nnn(CC(=O)O)c2-c2ccccc2)cc1	-3	-2	3	-2	-1	7	/	/	/
Cc1ccccc1C(=O)NNC(=S)NC(=O)c1ccc(Cl)cc1Cl	1	-1	2	-5	-9	13	/	/	/
COC(=O)[C@]12C[C@H](CC(=O)N3CCCCC3)C(=O)N(CCc3ccc(OC)c(OC)c3)C1=C[C@H](COCc1ccccc1)O[C@@H]2C	0	/	/	-5	-2	2	/	/	/
CC1=Nc2ccc(C)cc2/C1=C/c1c(N)n2nc(CC(=O)N3CCOCC3)sc2nc1=O	1	0	-5	-1	-3	21	/	/	/
